Compounds without any hit were thinned out: in the full panel of roughly 79,000, 15% have a hit. Calls of active or inactive are those of the source. Rule as the data show it: active = growth inhibition above about 70%; inactive = the rest.
How the values were obtained:
[1] = NCI Yeast Anticancer Drug Screen. Data for the rad50 strain (AID 155);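 also: 0% = growth of vehicle-only cultures of the same strain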; conditions: S. cerevisiae rad50 strain growth inhibition, active compounds read high
Outline: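 Genetically altered yeast (DNA repair pathway); compound treatment; growth inhibition vs vehicle ctrl.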

[2] = NCI Yeast Anticancer Drug Screen. Data for the mec2-1 strain (AID 157); conditions: S. cerevisiae mec2-1 strain, active compounds read high
Outline: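 Mutant yeast (mec2-1) grown with compound; growth inhibition relative to vehicle control reported.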

[3] = NCI Yeast Anticancer Drug Screen. Data for the sgs1 mgt1 strain (AID 161);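 also: 0% = growth of cultures given vehicle only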; conditions: S. cerevisiae sgs1 mgt1 strain, active compounds read high
Outline: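 Growth of a repair-deficient yeast mutant was monitored after compound treatment and expressed as inhibition relative to vehicle-treated cultures.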

[4] = NCI Yeast Anticancer Drug Screen. Data for the cln2 rad14 strain (AID 165);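 also: 0% = growth equal to vehicle treated cultures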; conditions: S. cerevisiae cln2 rad14 strain, active compounds read high
Outline: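 Readout is yeast growth inhibition versus vehicle-treated controls, using a strain with cln2 and rad14 alterations exposed to compound.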

[5] = NCI Yeast Anticancer Drug Screen. Data for the bub3 strain (AID 167); conditions: S. cerevisiae bub3 mutant strain, active compounds read high
Outline: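 Yeast carrying a defined mutation is treated with each compound, and growth is compared with that of vehicle-exposed cells to give inhibition.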

[6] = NCI Yeast Anticancer Drug Screen. Data for the mlh1 rad18 strain (AID 175); conditions: S. cerevisiae mlh1 rad18 strain growth inhibition, active compounds read high
Outline: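 Genetically defined yeast (DNA repair-deficient) exposed to compounds; growth inhibition determined relative to vehicle.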

[7] = at 5.0 µM (retest, dose inferred, filed as 0.5)
[8] = at 50.0 µM (retest, dose inferred, filed as 5.0)

Nc1ccc(Cc2ccc(N)c(Cl)c2)cc1Cl
growth inhibition [1, 7]: -6% (inactive)
growth inhibition [1, 8]: 90% (active)
growth inhibition ([1]; at 50.0 µM): 78% (active)
growth inhibition [2, 7]: -8% (inactive)
growth inhibition [2, 8]: 78% (active)
growth inhibition ([2]; at 50.0 µM): 95.1% (active)
growth inhibition [3, 7]: -1% (inactive)
growth inhibition [3, 8]: 92% (active)
growth inhibition ([3]; at 50.0 µM): 95.2% (active)
growth inhibition [4, 7]: -10% (inactive)
growth inhibition [4, 8]: 91% (active)
growth inhibition ([4]; at 50.0 µM): 75.8% (active)
growth inhibition [5, 7]: 0% (inactive)
growth inhibition [5, 8]: 93% (active)
growth inhibition ([5]; at 50.0 µM): 96.8% (active)
growth inhibition [6, 7]: -3% (inactive)
growth inhibition [6, 8]: 97% (active)
growth inhibition ([6]; at 50.0 µM): 97.2% (active)

CC#C[P+](c1ccccc1)(c1ccccc1)c1ccccc1
growth inhibition [1, 7]: 98% (active)
growth inhibition [1, 8]: 98% (active)
growth inhibition ([1]; at 50.0 µM): 91.2% (active)
growth inhibition [2, 7]: 87% (active)
growth inhibition [2, 8]: 87% (active)
growth inhibition ([2]; at 50.0 µM): 92.9% (active)
growth inhibition [3, 7]: 90% (active)
growth inhibition [3, 8]: 90% (active)
growth inhibition ([3]; at 50.0 µM): 92.8% (active)
growth inhibition [4, 7]: 91% (active)
growth inhibition [4, 8]: 91% (active)
growth inhibition ([4]; at 50.0 µM): 90.8% (active)
growth inhibition [5, 7]: 86% (active)
growth inhibition [5, 8]: 86% (active)
growth inhibition ([5]; at 50.0 µM): 90.2% (active)
growth inhibition [6, 7]: 95% (active)
growth inhibition [6, 8]: 95% (active)
growth inhibition ([6]; at 50.0 µM): 88.8% (active)

CC[C@@]1(O)C[C@H](OC2CC(N)C(O)C(C)O2)c2c(O)c3c(c(O)c2[C@H]1C(=O)OC)C(=O)c1cccc(O)c1C3=O (some centres not stated)
growth inhibition [1, 7]: 63% (inactive)
growth inhibition [1, 8]: 99% (active)
growth inhibition ([1]; at 50.0 µM): 78.1% (active)
growth inhibition [2, 7]: 27% (inactive)
growth inhibition [2, 8]: 99% (active)
growth inhibition ([2]; at 50.0 µM): 87.5% (active)
growth inhibition [3, 7]: 48% (inactive)
growth inhibition [3, 8]: 99% (active)
growth inhibition ([3]; at 50.0 µM): 80.2% (active)
growth inhibition [4, 7]: 39% (inactive)
growth inhibition [4, 8]: 99% (active)
growth inhibition ([4]; at 50.0 µM): 67.3% (inactive)
growth inhibition [5, 7]: 52% (inactive)
growth inhibition [5, 8]: 99% (active)
growth inhibition ([5]; at 50.0 µM): 76.7% (active)
growth inhibition [6, 7]: 50% (inactive)
growth inhibition [6, 8]: 98% (active)
growth inhibition ([6]; at 50.0 µM): 80.2% (active)

COc1cc(Br)cc(/C=C(\C)[N+](=O)[O-])c1O
growth inhibition [1, 7]: 11% (inactive)
growth inhibition [1, 8]: 96% (active)
growth inhibition ([1]; at 50.0 µM): 99.5% (active)
growth inhibition [2, 7]: 7% (inactive)
growth inhibition [2, 8]: 95% (active)
growth inhibition ([2]; at 50.0 µM): 99.8% (active)
growth inhibition [3, 7]: 18% (inactive)
growth inhibition [3, 8]: 97% (active)
growth inhibition ([3]; at 50.0 µM): 99.8% (active)
growth inhibition [4, 7]: -5% (inactive)
growth inhibition [4, 8]: 94% (active)
growth inhibition ([4]; at 50.0 µM): 99.5% (active)
growth inhibition [5, 7]: -1% (inactive)
growth inhibition [5, 8]: 97% (active)
growth inhibition ([5]; at 50.0 µM): 99.7% (active)
growth inhibition [6, 7]: 9% (inactive)
growth inhibition [6, 8]: 97% (active)
growth inhibition ([6]; at 50.0 µM): 99.7% (active)

CCCCN(CCCC)CCc1ccc(OC(=O)c2ccc(N)cc2)cc1
growth inhibition [1, 7]: 27% (inactive)
growth inhibition [1, 8]: 76% (active)
growth inhibition ([1]; at 50.0 µM): 82.5% (active)
growth inhibition [2, 7]: 23% (inactive)
growth inhibition [2, 8]: 80% (active)
growth inhibition ([2]; at 50.0 µM): 70.7% (active)
growth inhibition [3, 7]: 46% (inactive)
growth inhibition [3, 8]: 90% (active)
growth inhibition ([3]; at 50.0 µM): 91.2% (active)
growth inhibition [4, 7]: 42% (inactive)
growth inhibition [4, 8]: 73% (active)
growth inhibition ([4]; at 50.0 µM): 90.2% (active)
growth inhibition [5, 7]: 50% (inactive)
growth inhibition [5, 8]: 84% (active)
growth inhibition ([5]; at 50.0 µM): 79% (active)
growth inhibition [6, 7]: 32% (inactive)
growth inhibition [6, 8]: 78% (active)
growth inhibition ([6]; at 50.0 µM): 84.8% (active)

CCC1(O)C(=O)OCc2c1cc1n(c2=O)Cc2cc3ccc(C#N)cc3nc2-1 (configuration not stated)
growth inhibition [1, 7]: 71% (active)
growth inhibition [1, 8]: 57% (inactive)
growth inhibition ([1]; at 50.0 µM): 51% (inactive)
growth inhibition [2, 7]: 11% (inactive)
growth inhibition [2, 8]: -6% (inactive)
growth inhibition ([2]; at 50.0 µM): -20.8% (inactive)
growth inhibition [3, 7]: 11% (inactive)
growth inhibition [3, 8]: -132% (inactive)
growth inhibition ([3]; at 50.0 µM): -30.6% (inactive)
growth inhibition [4, 7]: 10% (inactive)
growth inhibition [4, 8]: -5% (inactive)
growth inhibition ([4]; at 50.0 µM): -16.7% (inactive)
growth inhibition [5, 7]: -6% (inactive)
growth inhibition [5, 8]: -63% (inactive)
growth inhibition ([5]; at 50.0 µM): -4.05% (inactive)
growth inhibition [6, 7]: 10% (inactive)
growth inhibition [6, 8]: -9% (inactive)
growth inhibition ([6]; at 50.0 µM): -15.6% (inactive)

O=c1oc2ccccc2c(O)c1C(C/C(CCN1CCCC1)=N\Nc1ccccc1)c1ccccc1 (configuration not stated)
growth inhibition [1, 7]: 3% (inactive)
growth inhibition [1, 8]: 3% (inactive)
growth inhibition ([1]; at 50.0 µM): 86.3% (active)
growth inhibition [2, 7]: -2% (inactive)
growth inhibition [2, 8]: -2% (inactive)
growth inhibition ([2]; at 50.0 µM): 80.7% (active)
growth inhibition [3, 7]: 1% (inactive)
growth inhibition [3, 8]: 1% (inactive)
growth inhibition ([3]; at 50.0 µM): 87.8% (active)
growth inhibition [4, 7]: 8% (inactive)
growth inhibition [4, 8]: 8% (inactive)
growth inhibition ([4]; at 50.0 µM): 81.3% (active)
growth inhibition [5, 7]: -13% (inactive)
growth inhibition [5, 8]: -13% (inactive)
growth inhibition ([5]; at 50.0 µM): 81.7% (active)
growth inhibition [6, 7]: -6% (inactive)
growth inhibition [6, 8]: -6% (inactive)
growth inhibition ([6]; at 50.0 µM): 83.9% (active)

O=C(c1ccccc1)c1c(CC(O)c2ccncc2)n(C(=O)c2ccccc2)c2ccccc12 (configuration not stated)
growth inhibition [1, 7]: 18% (inactive)
growth inhibition [1, 8]: 95% (active)
growth inhibition ([1]; at 50.0 µM): 94% (active)
growth inhibition [2, 7]: -2% (inactive)
growth inhibition [2, 8]: 96% (active)
growth inhibition ([2]; at 50.0 µM): 92.5% (active)
growth inhibition [3, 7]: 8% (inactive)
growth inhibition [3, 8]: 97% (active)
growth inhibition ([3]; at 50.0 µM): 92.2% (active)
growth inhibition [4, 7]: 18% (inactive)
growth inhibition [4, 8]: 96% (active)
growth inhibition ([4]; at 50.0 µM): 82.7% (active)
growth inhibition [5, 7]: -3% (inactive)
growth inhibition [5, 8]: 98% (active)
growth inhibition ([5]; at 50.0 µM): 92.2% (active)
growth inhibition [6, 7]: 19% (inactive)
growth inhibition [6, 8]: 95% (active)
growth inhibition ([6]; at 50.0 µM): 93.8% (active)

O=c1ccn(C2OC(CO)C(O)C2O)c(=O)[n]1[Hg][c]1ccccc1 (configuration not stated)
growth inhibition [1, 7]: 99% (active)
growth inhibition [1, 8]: 99% (active)
growth inhibition ([1]; at 50.0 µM): 90.8% (active)
growth inhibition [2, 7]: 100% (active)
growth inhibition [2, 8]: 99% (active)
growth inhibition ([2]; at 50.0 µM): 89.7% (active)
growth inhibition [3, 7]: 100% (active)
growth inhibition [3, 8]: 100% (active)
growth inhibition ([3]; at 50.0 µM): 85.8% (active)
growth inhibition [4, 7]: 99% (active)
growth inhibition [4, 8]: 99% (active)
growth inhibition ([4]; at 50.0 µM): 88.3% (active)
growth inhibition [5, 7]: 100% (active)
growth inhibition [5, 8]: 99% (active)
growth inhibition ([5]; at 50.0 µM): 84.3% (active)
growth inhibition [6, 7]: 98% (active)
growth inhibition [6, 8]: 98% (active)
growth inhibition ([6]; at 50.0 µM): 91.8% (active)

Source: PubChem BioAssay (NCI)
